# Test results as given in PubChem BioAssay (EPA / NIEHS).
# Activity calls are given as the source filed them. How the source made its calls: active means hit-call score of the fitted dose curve at least 0.9, where 1 is the maximum; inactive means score below 0.9.
# Assay: APR_HepG2_MitoMass_1hr: Apredica 1-hour HepG2 Assay for Mitochondrial Mass (AID 2282674)
# Conditions: high-content imaging, actives raise or lower the signal
# Protocol: APR_HepG2_1hr is a cell-based, multiplexed-readout assay that uses HepG2, a human liver cell line, with measurements taken at 1 hour after chemical dosing in a 384-well plate.APR_HepG2_MitoMass_1hr is one of 10 assay component(s) measured or calculated from the APR_HepG2_1hr assay. It is designed to make measurements of cell phenotype, a form of morphology reporter, as detected with fluorescence intensity signals by HCS Fluorescent Imaging technology.Data from the assay component APR_HepG2_MitoMass_1hr was analyzed into 1 assay endpoint. This assay endpoint, APR_HepG2_MitoMass_1hr, was analyzed with bidirectional fitting relative to DMSO as the negative control and baseline of activity. Using a type of morphology reporter, gain or loss-of-signal activity can be used to understand changes in the signaling. Furthermore, this assay endpoint can be referred to as a primary readout, because this assay has produced multiple assay endpoints where this one serves a signaling function. To generalize the intended target to other relatable targets, this assay endpoint is annotated to the cell morphology intended target family, where the subfamily is organelle conformation.
# Cells were treated with dimethyl sulfoxide (DMSO) as a solvent control at a final concentration of 0.5% v/v or with compounds in DMSO with a resulting final DMSO concentration of 0.5% v/v. Compound treatment was done at concentrations of 0.39, 0.78, 1.56, 3.12, 6.24, 12.5, 25, 50, 100, and 200 uM in duplicate on each plate. Cells were treated with compounds for 1, 24, or 72 hr. Carbonyl […] m-chloro-phenylhydrazone (CCCP) and taxol were used as positive controls for mitochondrial function and cytoskeletal stability, respectively; DMSO served as the negative control for this experiment. Cells were fixed by the direct addition of 50 uL formaldehyde in Hank's Balanced Salt Solution (HBSS) to a final concentration of 3.7%. After incubation in the fixation medium for 30 min at room temperature (293-298 K), cells were rinsed twice with HBSS and treated with cell permeabilization buffer (16 uL of 0.5% Triton X-100) for 10 min at room temperature (293-298 K) before labeling. For mitochondrial membrane potential and mitochondrial measurements, pre-fixed cells were incubated with 50 uL of MitoTracker Red CMXRos (Invitrogen) at a concentration of 250 nM for 30 min before fixation. In the remaining cases, post-fixed cells were labeled by incubation with a multiplexed mixture of primary antibodies in HBSS for 60 min at room temperature (293-298 K) to detect immunoreactivity of c-Jun (1:500), phospho-histone H3 (1:100), phospho-histone H2A.x (1:200), p53 (1:400), alpha-tubulin (1:200) and Hoechst 33342 (2 ug/mL). Cells were labeled for multiplexed imaging on two separate plates: a) Hoechst 33342, MitoTracker Red, phospho-histone H3, and alpha-tubulin, and b) Hoechst 33342, phospho-histone H2A.x, and c-Jun. A final rinse with HBSS (50 uL) was performed before analysis. The primary and secondary antibodies for the proteins were phospho-histone H3 (rabbit anti-phospho-histone H3 and FITC-donkey anti-rabbit IgG), phospho-histone H2A.x (mouse anti-phospho-histone H2A.x and FITC-donkey anti-mouse IgG), c-Jun (rabbit anti-phospho-c-Jun and Cy3-donkey anti-rabbit IgG), p53 (sheep anti-p53 and Cy5-donkey anti-sheep IgG), alpha-tubulin (mouse anti-alpha-tubulin and Cy5-donkey anti-mouse IgG). These antibodies are available as the CellCiphr HepG2 assay kit (Millipore).Digital images of each well were captured using a Cellomics ArrayScan VTI (Thermo Scientific Cellomics) (0.8 NA objective, 0.63x optical coupler, and XF-93 filter set) at 20x magnification. The images were acquired using the autofocus feature of the ArrayScan instrument, which entails the following steps. First, the camera focuses on channel 1 (Hoechst 33342), where nuclei are identified. Second, a Z offset of 1 um is used for capturing mitochondria (MitoTracker Red). Third, a Z offset of -2 um is used for capturing the cytoskeleton (tubulin). […]
row,SMILES,outcome
1,CC(C)=CC1C(C(=O)OCc2coc(Cc3ccccc3)c2)C1(C)C (stereo not given),inactive
2,CCOc1cc(C(C)(C)C)ccc1C1COC(c2c(F)cccc2F)=N1 (stereo not given),inactive
3,CS(=O)(=O)c1cc(C(F)(F)F)ccc1C(=O)c1cnoc1C1CC1,inactive
4,O=C(Nc1ccccc1-c1ccc(Cl)cc1)c1cccnc1Cl,inactive
5,Clc1nc(Cl)nc(Nc2ccccc2Cl)n1,inactive
6,COC(=O)NS(=O)(=O)c1ccc(N)cc1,inactive
7,N#CN=C1SCCN1Cc1ccc(Cl)nc1,inactive
8,CC1(C)CCC(=Cc2ccc(Cl)cc2)C1(O)Cn1cncn1 (stereo not given),inactive
9,CNC(=O)N(C)c1nnc(C(C)(C)C)s1,inactive
10,O=c1n(Cl)c(=O)n(Cl)c(=O)n1Cl,inactive
11,CCCCOCN(C(=O)CCl)c1c(CC)cccc1CC,inactive
12,COc1ccc(-c2ccccc2)cc1NNC(=O)OC(C)C,inactive
13,O=P(O)(O)CCCl,inactive
14,CCCCC(O)(Cn1cncn1)c1ccc(Cl)cc1Cl (stereo not given),inactive
15,CS(=O)(=O)c1ccc(C(=O)C2C(=O)CCCC2=O)c([N+](=O)[O-])c1,inactive
16,CC(C)N1C(=O)N(c2ccccc2)CSC1=NC(C)(C)C,inactive
17,N#Cc1c(Cl)cccc1Cl,inactive
18,CCN(CC)C(=O)C(C)Oc1cccc2ccccc12 (stereo not given),inactive
19,CC(C)C1(C)N=C(c2ncccc2C(=O)O)NC1=O (stereo not given),inactive
20,O=C(O)c1c(Cl)ccc2cc(Cl)cnc12,inactive

row,SMILES,outcome
1,CNC(=O)Oc1cccc2ccccc12,inactive
2,COP(=O)(OC)O/C(C)=C/C(=O)N(C)C,inactive
3,COP(=S)(OC)SCn1nnc2ccccc2c1=O,inactive
4,CCN(CC)c1nc(C)cc(OP(=S)(OC)OC)n1,inactive
5,CC(C)Oc1cccc(NC(=O)c2ccccc2C(F)(F)F)c1,inactive
6,CC(C)Nc1nc(Cl)nc(NC(C)C)n1,inactive
7,Cc1nc(N(C)C)nc(OC(=O)N(C)C)c1C,inactive
8,CCOP(=O)(OCC)Oc1nc(Cl)c(Cl)cc1Cl,inactive
9,COC(=O)NC(=S)Nc1ccccc1NC(=S)NC(=O)OC,inactive
10,Nc1cnn(-c2ccccc2)c(=O)c1Cl,inactive
11,N#Cc1c[nH]cc1-c1cccc2c1OC(F)(F)O2,inactive
12,CCCCC(C#N)(Cn1cncn1)c1ccc(Cl)cc1 (stereo not given),inactive
13,COCC(C)N(C(=O)CCl)c1c(C)csc1C (stereo not given),inactive
14,CCOP(=S)(OCC)Oc1nc(Cl)n(C(C)C)n1,inactive
15,COC(=O)N(C(=O)N1CO[C@@]2(C(=O)OC)Cc3cc(Cl)ccc3C2=N1)c1ccc(OC(F)(F)F)cc1,inactive
16,CCCC(=NOCC)C1=C(O)CC(CC(C)SCC)CC1=O (stereo not given),inactive
17,CCOC(=O)C(C)OC(=O)c1cc(Oc2ccc(C(F)(F)F)cc2Cl)ccc1[N+](=O)[O-] (stereo not given),inactive
18,COCc1cnc(C2=NC(C)(C(C)C)C(=O)N2)c(C(=O)O)c1 (stereo not given),inactive
19,COC(=O)c1c(C(F)F)nc(C(F)(F)F)c(C2=NCCS2)c1CC(C)C,inactive
20,Cc1cnc(C2=NC(C)(C(C)C)C(=O)N2)c(C(=O)O)c1 (stereo not given),inactive
